Source: PubChem BioAssay (National Center for Advancing Translational Sciences (NCATS))
Most compounds without a hit are left out; they make up all but 11% or so of the library.
AmpC no deterg = qHTS Inhibitors of AmpC Beta-Lactamase (assay without detergent) | AmpC nitrocefin hydrolysis, absorbance 480 nm, 0.0001% Triton | Potency, µM (titrated, usually from 57.1 µM), hits mostly inhibitors | P00811 | actives 0.52% (n = 330,000); also: nearly all actives have a fitted effect of over 20% in size
Target sequence (P00811 whole entry, looked up): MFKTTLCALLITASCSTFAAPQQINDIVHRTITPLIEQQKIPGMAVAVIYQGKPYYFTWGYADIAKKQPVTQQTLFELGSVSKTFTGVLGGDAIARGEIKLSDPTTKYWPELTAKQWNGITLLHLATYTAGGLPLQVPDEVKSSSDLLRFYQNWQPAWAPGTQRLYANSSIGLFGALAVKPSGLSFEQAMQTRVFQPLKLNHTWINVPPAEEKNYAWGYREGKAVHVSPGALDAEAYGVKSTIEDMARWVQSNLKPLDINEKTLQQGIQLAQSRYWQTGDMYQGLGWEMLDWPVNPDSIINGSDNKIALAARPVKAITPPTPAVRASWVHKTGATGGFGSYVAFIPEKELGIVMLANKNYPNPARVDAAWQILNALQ
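20 mM phosphate pH 7.0 + 0.01% (detergent screen) or 0.0001% Triton X-100; 5.3 nM AmpC reagent; cpd preinc 15 min RT; nitrocefin (800 uM stock) to start; A480 q20 s × 4 min; Activity was normalised to no-enzyme and no-compound control wells.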
AMA1 RON2 block = qHTS for Inhibitors of AMA1-RON; Towards Development of Antimalarial Drug Lead: Primary Screen; AlphaScreen AMA1-biotinylated RON2 peptide binding; Plasmodium falciparum AMA1 (3D7) - RON2 peptide interaction; Potency, µM (titrated, usually from 58.2 µM), most hits filed as inhibitors; actives 0.2% (n = 360,000); also: nearly all actives have a fitted effect of over 45% in size
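AMA1 (3D7) with his tag at 25 nM final met compounds first, then biotinylated RON2 peptide at 25 nM; detection used donor plus acceptor beads, 10 µg/mL apiece, read by AlphaScreen after 30 min at room temperature.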
Pf growth 48h = Primary qHTS for delayed death inhibitors of the malarial parasite plastid, 48 hour incubation; actives 5.9% (n = 310,000); Potency, µM (highest dose often 28.7 µM), actives largely listed as inhibitors; P. falciparum luciferase growth in erythrocytes, 48 h; AID 504832, 2011
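Parasite viability was followed by luminescence of a genomically integrated firefly luciferase. Cultures held 0.1% parasitemia at 2% hematocrit (final), incubated under 5% CO2 at 37 C.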
AmpC detergent = qHTS Inhibitors of AmpC Beta-Lactamase (assay with detergent) | AmpC hydrolysis of nitrocefin, absorbance 480 nm, 0.01% Triton | actives 0.041% (n = 370,000) | P00811 | AID 485294, 2010 | Potency, µM (titrated, usually from 114 µM), actives largely listed as inhibitors; also: nearly all actives have a fitted effect of over 25% in size
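20 mM phosphate pH 7.0 + 0.01% (detergent screen) or 0.0001% Triton X-100; 5.3 nM AmpC reagent; cpd preinc 15 min RT; nitrocefin (800 uM stock) to start; A480 q20 s × 4 min; Activity was normalised to no-enzyme and no-compound control wells.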
HCV inh = qHTS Assay for Inhibitors of Hepatitis C Virus (HCV). Huh7.5.1 HCVcc-Cre infection, luciferase reporter, 44 h. Potency, µM (series often up to 41.8 µM), usual class: inhibitors. actives 3.4% (n = 340,000)
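Seed cells (1,000/well) for 4 h; treat with compound and infect with HCVcc-Cre, moi about 0.5. Incubate 44 h, then detect luciferase activity.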
Pf growth 96h = Primary qHTS for delayed death inhibitors of the malarial parasite plastid, 96 hour incubation | Potency, µM (titrated, usually from 28.7 µM), usual class: inhibitors | actives 6.9% (n = 320,000) | P. falciparum luciferase reporter growth, 96 h
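Parasite growth measured via integrated firefly luciferase reporter in P. falciparum. Infected erythrocytes at 2% hematocrit, 0.05% parasitemia final were treated 96 hours at 37 C under 5% CO2, and luminescence was read.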
A number is an active result; i = inactive; ? = inconclusive; nt = not tested or not shown; [ ] = dose if it differs, or a comment. Calls follow the shape of the dose curve; as a rule, active = well fitted curve in the direction sought with a large enough effect; inconclusive = small, poorly fitted or top-dose-only effect, or another doubt; inactive = no such curve, though single readings can be large; an effect the other way counts as inactive or inconclusive.

SMILES	AmpC no deterg	AMA1 RON2 block	Pf growth 48h	AmpC detergent	HCV inh	Pf growth 96h
O=C(CN(c1ccccc1)S(=O)(=O)c1ccccc1)Nc1ccccc1C(=O)NCc1ccco1	i	i	i	i	?	i
CC(NC(=O)CN1C(=O)COc2ccc(Cl)cc21)c1ccccc1 (configuration not stated)	nt	nt	nt	i	nt	nt
C=Cn1cc[n+](CC(=O)c2cccs2)c1	i	i	?	i	i	6.6µM
Cc1ccc(NC(=O)Nc2cccn(Cc3c(F)cccc3Cl)c2=O)cc1	i	i	i	i	11µM	5.2µM
CC1CCc2c(sc3nc(-c4cc5ccccc5oc4=O)nc(Cl)c23)C1 (configuration not stated)	nt	nt	nt	i	nt	nt
CCN(CC)S(=O)(=O)c1cccc(-n2c(O)c(C=Nc3ccccc3C(=O)O)c3ccccc3c2=O)c1	i	i	13.1µM	i	?	7.38µM
CCCOC(=O)c1ccc(S(N)(=O)=O)o1	i	i	i	i	i	7.38µM
Nc1c2c(nc3ccccc13)CCCC2=O	i	i	i	i	i	i
CN(C)c1ccc(C(CNS(=O)(=O)c2ccc(F)c(F)c2)c2c[nH]c3ccccc23)cc1 (configuration not stated)	i	14.1µM	i	i	?	i
CCCN(CCC)S(=O)(=O)c1ccc(C(=O)Nc2cc3oc4ccccc4c3cc2OC)cc1	i	i[2.32 µM]	10µM	?	i	i
COc1ccc2c(c1)CCc1c(C(=O)N3CCOCC3)noc1-2	i	i	i	i	i	nt
O=C(NCc1ccco1)C12CN(Cc3ccccc3)CC1C(c1ccc([N+](=O)[O-])cc1)=NO2 (configuration not stated)	i	i	12µM	i	i	i
C=CCN(CC=C)C(=O)C1CCN(S(=O)(=O)c2ccc(N3CCCC3=O)cc2)CC1	i	i	i	i	i	7.4µM
CCOc1ccccc1NC(=O)CN1C(=O)C(=O)N(Cc2ccco2)C1=O	i	i	11.7µM	i	i	i
Cc1ccc(S(=O)(=O)c2ccc([N+](=O)[O-])o2)cc1	nt	i	nt	nt	3.5µM	nt
O=C(O)c1ccc(S(=O)(=O)N(Cc2ccc(F)cc2)C2CCCCC2)cc1	i	i	i	i	i	12µM
Cc1oc(-c2cccc(Cl)c2)nc1CS(=O)(=O)CC(=O)NC(C)CCc1ccccc1 (configuration not stated)	nt	nt	nt	i	nt	nt
CCCNC(=O)c1ccccc1NC(=O)c1ccc2c(c1)NC(=O)C(C)S2 (configuration not stated)	i	i	?	i	4.47µM	?
N#Cc1ccc(C23CC4(C2)[C@H](CN(Cc2ccc(C(F)(F)F)cc2)[C@@H]4c2ccccc2)C3c2ccc(C(F)(F)F)cc2)cc1 (some centres not stated)	i	i	i	i	i	i
COCCn1c(=NC(C)=O)sc2cc([N+](=O)[O-])ccc21	i	i	i	?	i	i
Cc1ccccc1C(=O)NC1CC2CCCC(C1)N2Cc1ccccc1 (configuration not stated)	i	i	i	?	i	?
O=C(Nc1ccc(Cl)cc1)C1CCN(S(=O)(=O)c2ccc(Br)s2)CC1	nt	nt	nt	i	nt	nt
COc1ccc(CN2C(=O)NC(=O)/C(=C/c3ccoc3)C2=O)cc1	10µM	i	i	i	i	i
CC(C)Cc1ccc(S(=O)(=O)Nc2cc3c(cc2N2CCOCC2)n(C)c(=O)c(=O)n3C)cc1	nt	nt	nt	i	nt	nt
Clc1cccc(-c2nc(-c3ccccn3)no2)c1	i	i	i	i	i	7.38µM
SMILES	AmpC no deterg	AMA1 RON2 block	Pf growth 48h	AmpC detergent	HCV inh	Pf growth 96h
Cc1ccc(-c2onc(C)c2C)cc1S(=O)(=O)Nc1cccc(Cl)c1C	nt	nt	nt	i	nt	nt
COc1ccc(C(=O)Nc2ccccc2C(=O)NC(Cc2ccc(O)cc2)C(=O)NNC(=O)c2ccccc2)cc1 (configuration not stated)	?	i	10µM	i	i	i
Cc1nc(N2CCCC2)c2c(C(=O)Nc3cccc(Cl)c3C)c(C)oc2n1	nt	nt	nt	i	nt	nt
O=C(Nc1ccc(Br)cc1)Nc1nc2c(s1)CCCCCC2	nt	nt	nt	i	nt	nt
Cn1nc(C(=O)Nc2cccc(C(F)(F)F)c2)c2c1-c1ccccc1S(=O)(=O)C2	nt	nt	nt	i	nt	nt
COc1ccc(N2CC(C(=O)Nc3ccc(NC(C)=O)cc3)CC2=O)cc1 (configuration not stated)	nt	nt	nt	i	nt	nt
Cc1ccc(NS(=O)(=O)c2cc([N+](=O)[O-])ccc2NNC(=S)Nc2cccc(Cl)c2)c(C)c1	?	i	i	?	?	?
Cc1cc(F)ccc1NC(=O)CCS(=O)(=O)c1cccc2nsnc12	nt	nt	nt	i	nt	nt
CC1(C)N=C(N)NC(Nc2ccc(Br)cc2)=N1	i	i	5.2µM	i	i	nt
O=C(CCSc1ccccc1)Nc1nc2c(s1)COc1ccccc1-2	3.2µM	i	i	?	i	i
COC(CN(C(=O)CCl)C(C(=O)NC1CCCCC1)c1ccc(Cl)cc1)OC (configuration not stated)	i	i	?	i	i	2.9µM
Cc1cccc(/C=N/NC(=O)c2ccc(NC(=O)c3ccc(F)cc3)cc2)n1	18µM	i	?	i	?	i
COc1ccc(NS(=O)(=O)c2ccc3c(c2)OCCO3)cc1OC	i	i	i	i	6.31µM	?
COc1ccc(CCC(C)NCC2CCCCC2)cc1 (configuration not stated)	i	i[11.6 µM]	?	i	i	13.1µM
COc1ccccc1CNC(=O)C(=O)NCCC1CCCCN1S(=O)(=O)c1ccccc1 (configuration not stated)	i	i	?	i	i	?
CCCCC(=O)NC(=S)NNC(=O)c1ccc(OC)cc1	i	i	?	35µM	i	i
Cc1c(Cl)cccc1-n1c(SCC(=O)NCc2ccccc2)nc2n[nH]c(C)c2c1=N	nt	nt	nt	i	nt	nt
COc1ccc(S(=O)(=O)Nc2ccc3c(c2)OCCO3)cc1Cl	i	i	i	i	11.2µM	nt
CCOC(=O)N1CCN(C2=C(NS(=O)(=O)c3ccccc3)C(=O)c3ccccc3C2=O)CC1	i	?	13.1µM	i	?	9.28µM
COc1ccccc1C(c1nnnn1C(C)C)N1CCN(C(=O)c2ccco2)CC1 (configuration not stated)	i	i	i	i	i	?
CCOc1ccccc1NC(=O)COc1coc(CN2CCc3ccccc3C2)cc1=O	i	i	i	i	?	13µM
CCC1(c2ccc(F)cc2)NC(=O)N(CC(=O)Nc2cccc(S(=O)(=O)N3CCCCC3)c2)C1=O (configuration not stated)	i	i	?	i	10µM	?
CCOC(=O)C1(Cc2cccc(OC)c2)CCN(Cc2ccc(OC)c(OC)c2)CC1	i	i	?	i	11.2µM	?
COc1ccc(C(=O)c2oc3ccccc3c2NC(=O)COc2c(C)cc(C)cc2C)cc1	nt	nt	nt	i	nt	nt
O=C(C1=C[C@@H](c2ccc(Br)cc2)C[C@@H](OCCCCO)O1)N1CCN(Cc2ccc3c(c2)OCO3)CC1	i	i	4.15µM	i	?	4.15µM
